Assay outcomes (PubChem BioAssay)
Shown are actives, neighbours in structure and some others; about 12% of the full set was active somewhere.
MARV entry inh: Marburg virus entry inhibition. Marburg virus pseudotyped entry inhibition, cell reporter. AID 540276. Potency, µM (highest dose often 37.8 µM), most hits filed as inhibitors. actives 1.8% (n = 300,000); calls by dose curve; tested in HEK293 cells
Shiga toxin inh: Shiga toxin inhibition. Vero cells, Shiga toxin protein synthesis inhibition reporter. actives 9.2% (n = 290,000). AID 2315. inhibition, % at 38.7 µM; in the data active means inhibition mostly above about 28%, no sharp cut-off; inactive means mostly below about 43%
Lassa entry inh: Lassa virus entry inhibition. Lassa virus pseudotype entry inhibition, cell reporter. Potency, µM (top dose mostly 37.9 µM), usual class: inhibitors. actives 1.2% (n = 300,000); calls by dose curve; tested in HEK293 cells; further: nearly all actives have a fitted effect of over 50% in size
CHX counter: counter-screen hit for Shiga toxin inhibitors, cycloheximide. cell reporter, cycloheximide protein synthesis inhibition counterscreen. max response, %. actives 12% (n = 300,000). AID 2314; in the data active means max response mostly above about 13%, no sharp cut-off; inactive means mostly below about 14%; further: read at 38.3 µM for the half of the compounds with a filed dose
A number is an active result; i = inactive; ? = inconclusive; nt = no result given; + = active, no number; ! = a repeat was not active.

SMILES	MARV entry inh	Shiga toxin inh	Lassa entry inh	CHX counter
COc1ccc2nc(C)cc(SCC(=O)N/N=C/c3ccco3)c2c1	8.9µM	i	nt	i
N#Cc1ccc(COC(=O)c2cccnc2Cl)cc1	i	i	i	i
C=CCN(Cc1nc(-c2ccccc2)no1)C(=O)c1ccco1	i	i	i	i
Cc1c(C(=O)OCC(=O)N2C(C)CCCC2C)oc2ccccc12 (centres undefined)	nt	96	nt	50
COc1cccc(CSc2nc3sc(C)c(C)c3c(=O)n2Cc2ccco2)c1	15µM	i	?	i
CC(C)CC(NC(=O)C1CCC(C)CC1)C(=O)Nc1ccccn1 (centres undefined)	i	131	i	27
Cc1c(C(=O)NN)sc(=S)n1C	?	i	i	i
COc1ccc(C(=O)C(CN2CCCC2)c2ccccc2)cc1 (centres undefined)	?	i	?	25
O=C(CCn1c(=S)[nH]c2ccccc2c1=O)NCCc1ccc(Cl)cc1	?	i	i	i
CCOC(=O)c1ccccc1NC(=O)C1CC(=O)N(C2CCCCC2)C1 (centres undefined)	nt	78	nt	58
CCOC(=O)c1c(C)[nH]c(C)c1S(=O)(=O)N1CCC(C(=O)NCc2cccc(C)c2)CC1	nt	nt	i	nt
COc1ccc2oc(-c3ccncc3)cc(=O)c2c1	?	nt	i	nt
CC(=O)Nc1ccc(N(CC(O)Cn2c3ccccc3c3ccccc32)S(=O)(=O)c2ccc(C)cc2)cc1 (centres undefined)	?	i	11µM	i
CCCCOc1ccc(-c2nnn(CCC(=O)N3CCOCC3)n2)cc1	i	77.6	i	35.7
Cc1ccn2cc(-c3ccc(O)c(O)c3)nc2c1	nt	i	nt	i
CN1CCN(c2ccc(-c3ccnn3C(=O)Nc3cccc(C(F)(F)F)c3)cc2)CC1	nt	i	nt	43.2
CCOC(=O)c1cc(-c2csc(COc3ccccc3)n2)on1	nt	i	nt	i
CC(C)C[C@H](NC(=O)[C@H](CC(C)C)NC(=O)[C@H](Cc1ccccc1)NC(=O)[C@@H](N)CO)C(=O)N[C@@H](CCCN=C(N)N)C(=O)N[C@@H](CC(N)=O)C(=O)O	nt	i	nt	i
Cc1cc(NC(=O)COCc2cc(-c3ccc(F)cc3)on2)ccc1Br	nt	nt	i	nt
CCCCn1c(N)c(N(CCOC)C(=O)c2cc(-c3ccccc3Cl)nc3ccccc23)c(=O)[nH]c1=O	i	nt	i	nt
CCOC(=O)c1cnc2cc(-c3ccc(Br)cc3)nn2c1C	nt	i	nt	22
O=C(N=C1c2ccccc2CN1c1ccc(F)c(Cl)c1)c1cccnc1Cl	i	77.3	i	69.8
O=C(Nc1nc(-c2ccccc2)cs1)C1CCCN(S(=O)(=O)c2ccccc2)C1 (centres undefined)	8.2µM	i	10µM	i
O=C(c1cccc(OCc2ccccc2)c1)N1CCOCC1	nt	i	nt	13
COc1ccc(CNC(=O)C2CC(c3ccccc3C(F)(F)F)=NO2)cc1 (centres undefined)	nt	i	nt	i
SMILES	MARV entry inh	Shiga toxin inh	Lassa entry inh	CHX counter
COc1ccc(C2=NO[C@@H]3[C@@H]4C[C@@H]([C@H]5C(=O)N(C)C(=O)[C@@H]45)[C@H]23)c(OC)c1	i	i	?	i
CCOC(=O)c1c(NC(=O)CSc2nnc(-c3c[nH]c4ccccc34)n2CCOC)sc2c1CCCCC2	?	i	23.1µM	i
Cc1ccc(-c2csc(NC(=O)c3cccc(S(=O)(=O)N4CCN(C)CC4)c3)n2)cc1	i	i	i	i
Fc1ccc(N/N=C(/c2ccccc2)c2ccccn2)cc1	i	i	i	30.4
CC(=O)NC12CC3CC(C1)CC(C(=O)OCC(=O)Nc1ncc(Cl)c(C)c1Cl)(C3)C2	i	i	i	i
COc1ccc2c(c1)CC/C2=N\OC(=O)c1ccccc1C	?	134.8	i	50.4
Cc1onc(-c2ccccc2)c1C(=O)NC(=S)Nc1sc2c(c1C#N)CCCC2	i	i	i	i
C=CCSc1n[nH]c(-c2ccc(OCCCC)cc2)n1	i	17	nt	41
CCCCCCCN1CCC(=O)N([C@H](CO)CC(C)C)CC1	nt	i	nt	i
COc1cc(OC)cc(C(=O)NC2=NCCS2)c1	i	i	i	i
COc1ccccc1NC(=O)c1cccc(S(=O)(=O)N2CCCCCC2)c1	nt	nt	i	nt
COc1ccc(NC(=S)Nc2ccccn2)cc1	?	135	?	46
Cn1c(=O)c2c(SCC(=O)NCC3CCCO3)nc(-c3cccc(F)c3)nc2n(C)c1=O (centres undefined)	nt	nt	i	nt
O=C1c2ccccc2C(=O)N1Cc1nc(-c2ccccn2)no1	i	46.8	i	45.6
CCCOc1ccc(-c2nc(SCC(=O)c3ccc(Cl)cc3)n[nH]2)cc1	i	nt	?	nt
CN(C)S(=O)(=O)c1ccc(C(=O)NCCSc2ccccc2)cc1	i	151	?	48
CCC(C)[C@H](NC(=O)NCc1ccco1)C(=O)OC (some centres undefined)	i	i	i	i
CCCCc1nc2ccccc2c(NC(=O)CNC(C)(C)C)c1CCC	i	i	i	i
COc1cccc(/C=N/N2CCN(c3ccccc3OC)CC2)c1	i	+	i	49
C#CCN(CC=C)C(=O)c1ccc2nc(C3CCCCC3)oc2c1	nt	i	nt	19.1
O=C(C1=C[C@@H](c2csc3ccccc23)C[C@@H](OCc2ccc(CO)cc2)O1)N1CCOCC1	nt	i	nt	10.8
Cc1ccc2nc(NC(=O)C(NS(=O)(=O)c3cccc4nsnc34)C(C)C)sc2c1 (centres undefined)	i	i	nt	i
Cc1ccc2c(CSc3nc4ccccc4c(=O)n3CCCO)cc(=O)oc2c1C	?	109	?	i
CCS(=O)(=O)c1cc([N+](=O)[O-])c(Sc2ccccc2NC(C)=O)s1	?	i	?	14
Cn1c(=O)c2c(nc(NC3CCCC3)n2C)n(C)c1=O	nt	i	nt	25.1
SMILES	MARV entry inh	Shiga toxin inh	Lassa entry inh	CHX counter
COc1cccc(C2N(c3ccc(Cl)cc3)C(=O)C3CCCN32)c1 (centres undefined)	nt	i	nt	i
CCOc1ccc(CCNC(=O)C(C)N2C(=O)CC(C)(C)Sc3ccccc32)cc1 (centres undefined)	nt	i	nt	i
OC1CCN(Cc2ccc(OCc3ccccc3)cc2)CC1	?	nt	i	19.4
CCC(=O)Nc1nnc(-c2cccs2)s1	?	i	i	i
O=C(Nc1ccncc1)Nc1ccccn1	i	i	i	i
O=C(Nc1ccc(NC(=O)c2ccccc2Cl)nc1)c1ccco1	?	69.0	?	16.8
CC1CCN(Cc2nnnn2-c2cccc([N+](=O)[O-])c2)CC1	i	i	i	i
CCOC(=O)c1csc(NC(=O)c2cc(=O)c3ccccc3o2)n1	nt	i	nt	i
Cc1ccc2nc(/C(C#N)=C\c3ccc(N4CCOCC4)o3)[nH]c2c1	?	47	i	46
CS(=O)(=O)N(CC(=O)N1CCCCCC1)c1cccc([N+](=O)[O-])c1	i	nt	i	i
CCOC(=O)c1cc(NC(=O)N2CCCCC2)c(C)nc1C	i	i	i	i
O=C(Nc1nonc1-c1ccc(Br)cc1)c1ccco1	i	nt	i	nt
Cc1occc1C(=O)NNC(=O)c1ccccc1F	nt	i	nt	23
Cn1nccc1C(=O)NC1CCCc2c1cnn2-c1cc(F)cc(F)c1 (centres undefined)	nt	54.2	nt	31.8
CN1CCN(c2ccc(C(=O)c3ccccc3)cc2[N+](=O)[O-])CC1	?	32	?	40
COc1cc(-c2nc(-c3ccccn3)no2)cc(OC)c1OC	i	81	i	17
Cc1ccc(Cc2nc(-c3ccccn3)no2)cc1	i	68.8	?	40.5
Cc1ccc(Cn2ccsc2=NC(=O)COC(=O)c2ccc(O)cc2O)cc1	nt	135.2	nt	37.6
CCc1nnc(NC(=O)C(CC)CC)s1	nt	i	nt	i
Cc1ccc[n+](CC(=O)Nc2nc3ccccc3s2)c1	i	i	i	i
Cc1ccc(C2CC(=O)Oc3ccc(O)cc32)cc1 (centres undefined)	nt	i	nt	i
O=C(c1ccc2nc(N3CCCCC3)sc2c1)N1CCN(c2ccccn2)CC1	i	i	nt	23
